Screening results: PubChem, National Center for Advancing Translational Sciences (NCATS)
An excerpt weighted towards active compounds, which were near 8% of everything screened.
SARS PLpro yeast: blocks SARS-CoV papain-like protease in a yeast assay | S. cerevisiae expressing SARS-CoV PLpro, growth rescue | Potency, µM (top dose mostly 32.9 µM), most hits filed as activators | 0.19% of 330,000 active | AID 485353; calls by dose curve; note: nearly all actives have a fitted effect of over 55% in size
MARV entry inh: Marburg virus entry inhibition; Potency, µM (top dose mostly 37.8 µM), hits mostly inhibitors; 1.8% of 300,000 active; AID 540276; Marburg virus pseudotyped entry inhibition, cell reporter; calls by dose curve; tested in HEK293 cells
FMDV inh: blocks foot and mouth disease virus. FMDV antiviral cell-based qHTS. Potency, µM (doses to about 57.9 µM), hits mostly inhibitors. 1.2% of 410,000 active; calls by dose curve; tested in HEK293T cells; note: read-out not given here; nearly all actives have a fitted effect of over 45% in size
HCMV antiviral: inhibitors of human cytomegalovirus; HFF cells, HCMV-luciferase reporter, 72 h; active compounds read low; activity change, negative = inhibition, % at 57.5 µM; 4.5% of 410,000 active; AID 1259415; in the data active = activity change below about -60%; inconclusive = no clear call, values can overlap the other calls; inactive = above about -39%
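Screen run at 2 compound doses on HFFs infected with reporter HCMV, MOI 1 PFU/cell. Luciferase activity from cell lysates at 72 h post infection gave inhibition relative to buffer-only and Salinomycin wells.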
HCV inhibitor: HCV inhibition; AID 651820; Huh7.5.1 HCVcc-Cre infection, luciferase reporter, 44 h; 3.4% of 340,000 active; Potency, µM (series often up to 41.8 µM), actives largely listed as inhibitors; active = well fitted inhibition curve with a large enough effect; inconclusive = small, poorly fitted or top-dose-only effect, or another doubt; inactive = no such curve, though single readings can be large or run the other way
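After 44 h co-culture of compound, cells and HCVcc-Cre (~0.5 moi), substrate is added for 15 min at room temperature and luciferase measured over 15 sec. Cells were seeded at 1,000/well and pre-cultured 4 h.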
Lassa entry inh: Lassa virus entry inhibition; Lassa virus pseudotype entry inhibition, cell reporter; Potency, µM (highest dose often 37.9 µM), most hits filed as inhibitors; 1.2% of 300,000 active; AID 540256; calls by dose curve; tested in HEK293 cells; note: nearly all actives have a fitted effect of over 50% in size
Numbers stand for hits; – = inactive; ? = inconclusive; · = no result given; ! = not confirmed by another sample; [ ] = dose if it differs, or a comment.

SMILES	SARS PLpro yeast	MARV entry inh	FMDV inh	HCMV antiviral	HCV inhibitor	Lassa entry inh
Cc1cccc(CN2CCC(C(=O)Nc3cccc(-c4cccc(F)c4)c3)CC2)n1	–	·	–	–	7.94µM	·
COc1cc(C(C)=O)ccc1OCC(=O)Nc1ccc(Cl)c(S(=O)(=O)N2CCOCC2)c1	–	·	20µM	–	13µM	·
COCCN(C(=O)CCC(=O)Nc1cc(C)on1)C(C(=O)NC1CCCC1)c1ccccc1C (centres undefined)	–	–	–	–	–	–
CCN(CCCNc1ncnc2nc[nH]c12)c1cccc(C)c1	–	·	?	-76	?	·
COc1ccccc1Cc1c(C2CCCCC2)nc2c(C)cc(Br)cn12	·	·	·	–	·	·
CS(=O)(=O)c1nc(S(=O)(=O)c2ccc(Cl)cc2)c(N2CCCCCC2)s1	–	–	–	?	–	–
Cc1cc(C)c(S(=O)(=O)N2CCC(N3CCN(Cc4ccccc4)C(=O)C3=O)CC2)c(C)c1	·	·	–	–	·	–
CCc1ccc(CNC(=O)c2cc(=O)[nH]c3ccc(S(=O)(=O)N4CCCCC4)cc23)cc1	·	·	–	–	·	–
COc1cccc(Cn2c(=O)n(CCc3ccccc3)c(=O)c3c2c2cc(OC)ccc2n3C)c1	·	·	–	–	·	–
Cc1ccc(S(=O)(=O)c2nc(S(C)(=O)=O)sc2N2CCC(O)CC2)cc1	–	·	–	–	–	·
Cc1nc(Nc2nc(CSc3nc4ccccc4[nH]3)cc(=O)[nH]2)nc2ccccc12	–	13µM	?	-103	?	?
COc1ccc(NS(=O)(=O)c2ccc(N3CCOCC3)c(NC(=O)c3cccc(F)c3)c2)cc1	?	?	–	-78	–	?
Cc1ccc(OC(=O)c2cc(-c3ccc4c(c3)OCCO4)on2)c(C)c1	·	–	–	–	·	–
NC(=O)c1ccc(CSc2nc3ccccc3s2)cc1	–	?	–	–	–	?
COc1ccc(CC(=O)Nc2cc(S(=O)(=O)N3CCCCC3)ccc2C)cc1OC	–	?	?	-69	10µM	?
CCOC(=O)c1cc(-c2ccccc2)n(-c2cccc(C(=O)Nc3ccc(F)c(F)c3)c2)c1C	·	·	?	?	·	–
Nc1nn(S(=O)(=O)c2cccc3nsnc23)cc1-c1ccc(Br)cc1	–	?	–	–	10µM	–
O=C1CC(c2cc(F)cc(F)c2)c2cc3c(cc2N1)OCO3 (centres undefined)	·	–	–	–	·	?
Cc1cc(C)c(S(=O)(=O)NCC(c2ccco2)N2CCN(c3ccccc3)CC2)c(C)c1 (centres undefined)	·	·	–	–	·	–
Cc1cccc(C)c1OCC(O)CNC(C)c1ccccc1 (centres undefined)	–	?	–	–	12.6µM	?
CCOc1cc(C2c3c(oc4ccccc4c3=O)C(=O)N2Cc2ccccc2Cl)ccc1O (centres undefined)	·	?	–	–	·	–
COc1ccc(C)cc1N(C(=O)c1snc(C(N)=O)c1N)C(C(=O)NC1CCCCC1)c1ccc(C)o1 (centres undefined)	–	11.2µM	–	?	?	?
N.N.O=C(O)C1(C(=O)O)CCC1.[Pt]	·	?	–	·	·	·
CCOc1ccc(CCNC(=O)c2sc3ncccc3c2-n2cccc2)cc1OCC	·	·	?	–	·	?
O=C(NCCc1ccccc1)c1cc(Sc2cccc(Cl)c2)nc2ccccc12	·	·	–	–	·	–
SMILES	SARS PLpro yeast	MARV entry inh	FMDV inh	HCMV antiviral	HCV inhibitor	Lassa entry inh
COc1ccccc1C(=O)NCCSc1c(C)[nH]c2ccccc12	·	–	?	–	·	–
O=C(O)c1ccc(S(=O)(=O)N[C@H](Cc2ccc(C(F)(F)F)cc2)C(=O)O)cc1	2.8µM	·	·	·	·	·
CCOc1ccc2c(c1)c(C(C)=O)c(C)n2-c1ccccc1	–	–	–	?	11.2µM	–
Cc1ccccc1OCc1nnc(SCC(=O)Nc2ccc3c(c2)oc2ccccc23)n1C	–	–	–	–	?	–
O=C(COc1nncc2ccccc12)Nc1c(F)c(F)c(F)c(F)c1F	–	–	–	–	–	–
CCc1c(C)nc(Nc2nc(C)c3ccc(OC)cc3n2)[nH]c1=O	–	–	·	–	?	–
Cc1cc(C)n2nc(C(=O)NCC3Cc4cccc(-c5ccc(S(C)(=O)=O)cc5)c4O3)cc2n1 (centres undefined)	·	·	–	·	·	·
Cc1cc(C)c2nc(NC(=O)c3ccc(S(=O)(=O)N4CCc5ccccc54)cc3)sc2c1	·	·	?	–	·	–
CN(Cc1ccccc1)C(=O)c1ccc(NC(=O)Cc2ccc(NC(=O)C3CCN(C(=O)CCc4ccccc4)CC3)cc2)cc1	·	·	–	-89	?	·
COc1ccc(NS(=O)(=O)c2ccc(N3CCOCC3)c(NC(=O)c3ccc(F)cc3)c2)cc1	–	3.5µM	–	–	?	?
CCOc1ccc(N(C)C(CNS(=O)(=O)c2ccccc2)c2ccccc2)cc1 (centres undefined)	·	?	–	–	·	?
Cc1ccc(Nc2nc(-c3ccc(S(=O)(=O)N4CCCC4)cc3)cs2)cc1C	–	?	?	·	4µM	?
CCN(CC)CCN(C(=O)c1cc2c(ccc3ccccc32)oc1=O)c1nc2cc3c(cc2s1)OCCO3	–	?	–	-98	–	–
O=C(Nc1c(C(=O)N2CCC(N3CCCCC3)CC2)oc2ccccc12)c1ccc(F)cc1	–	·	–	–	13µM	·
O=C(CSc1nc(-c2ccccc2)no1)N1CCCCC1	·	?	–	–	·	–
CCN(CC)S(=O)(=O)c1cc(NC(=O)CCCOc2ccc(C(C)=O)cc2)ccc1C	–	?	16µM	–	10µM	?
Cc1ccc(N(C(=O)c2ccc3c(c2)OCO3)C2C=CS(=O)(=O)C2)cc1 (centres undefined)	–	–	·	–	–	–
Cc1nn(-c2ccccc2)c(C)c1C(=O)OCC(N)=O	–	·	–	–	–	·
CCOc1ccc(Cn2c(CNS(=O)(=O)c3cccs3)nc3cccnc32)cc1	·	·	–	–	·	–
COc1ccccc1C=C1CCc2ccccc2C1=O	·	·	–	–	·	·
O=C(CCCOc1ccccc1)Nc1ccc(Cl)c(S(=O)(=O)N2CCOCC2)c1	–	?	28µM	-73	7.1µM	18µM
CNCCc1ccccn1	–	–	–	–	–[8.37 µM]	–
CCOc1cc(C(=O)N/N=C/C(Br)=C/c2ccccc2)cc(OCC)c1OCC	–	?	–	-76	?	?
O=C(O)CCCn1cc(NC(=O)COc2ccccc2F)cn1	–	–	10µM!	–	–	?
COCCNc1ccc([N+](=O)[O-])cc1C(=O)NC1CCCc2ccccc21 (centres undefined)	–	?	–	–	12.6µM	–
O=S(=O)(c1ccc(F)cc1)N(CC(O)Cn1c2ccccc2c2ccccc21)c1ccccc1 (centres undefined)	·	?	?	–	·	?
Nc1ccc(C(=O)OCc2nc3c(ccc4ccccc43)[nH]2)cc1	–	?	–	–	?	8.9µM
